Test results published in ChEMBL document CHEMBL4513216, “Probing the Open Global Health Chemical Diversity Library for Multistage-Active Starting Points for Next-Generation Antimalarials” (ACS Infect Dis, 2020).
Screen size: about 68,000 compounds; about 2,700 (4%) showed an effect of 50% or more. The sample holds strong results, similar compounds and a random draw of the others, so the mix is not that of the screen.

The compounds below were run on Plasmodium berghei (assay: Screen against P. berghei liver stage (PbLuc), transformed with Luciferase, at 2uM). Conditions: tested at 2 uM.
Type: functional, HepG2

SMILES	INHIBITION [%]
c1ccc2oc(CCCN3CCOC(Cn4cccn4)C3)nc2c1 (stereo not drawn)	14.11
Cc1cc(C[S+]([O-])CC(=O)Nc2c(C)cccc2C)no1 (stereo not drawn)	51.21
O=C(NCc1cnc2n1CCN(CC1CC1)CC2)C1CCC1	15.42
CCNC(c1ccc(C(C)C)cc1)c1cccnc1 (stereo not drawn)	58.05
CC1c2ncc(COc3cccnc3)n2CCN1C(=O)C1=CCCCC1 (stereo not drawn)	52.36
CC(CO)Nc1ccc(-c2nc(Cc3ccc(F)cc3)no2)cn1 (stereo not drawn)	57.75
Cc1nccc(C(=O)N2CCCN(Cc3cnn(C(C)C)c3)CC2)n1	16.6
CCn1ncc(C(=O)NCc2ccc(C)c(OC)c2)c1C(F)(F)F	55.52
CN1CCC2(CC1)CN(Cc1ccc(C3CCCCO3)o1)CCCN2C (stereo not drawn)	-83.94
O=C(Cc1ccccc1)NCCNCc1cccc(O)c1	31.57
CCN1CCC(CC(=O)NCC(O)c2cccc(OC)c2)CC1 (stereo not drawn)	50.32
COc1ccc(NC(=O)CCC2CCCN(S(=O)(=O)C3CC3)C2)cc1Cl (stereo not drawn)	13.99
COc1ncc(C2(O)CCN(Cc3cc(F)ccc3F)CC2)c(OC)n1	-48.87
O=C(c1cc2c(s1)CCCC2)N1CCCC1Cn1cccn1 (stereo not drawn)	1.61
CCCN1C[C@H](NC(=O)c2ccccc2F)[C@@H](c2ccc(OC)cc2)C1	16.55
CCN1CC[C@@]2(C(=O)N3CCOCC3)CCN(C(=O)NC)CC[C@@H]12	19.42
CN(C(=O)c1ccc[nH]1)C1CC(=O)N(Cc2ccccc2)C1=O (stereo not drawn)	29.91
CC(NC(=O)N1CCN(c2ccccc2)CC1)c1nncn1C (stereo not drawn)	50.72
CCOCC1CN(CC2CC2)Cc2nn(C)cc21 (stereo not drawn)	4.99
CN(Cc1nc(C2CC2)no1)C1CCS(=O)(=O)C1 (stereo not drawn)	31.27
CCCc1ccc(C(=O)N2Cc3c(Cn4ccnc4)nn(C)c3C2)cc1	1.81
CC(C(=O)Nc1ccc(N2CCCCC2)nc1)n1ccnc1 (stereo not drawn)	-34.5
CC(C)NC(=O)[C@@H]1C[C@H]2OCC[C@H]2N(Cc2ccc3ccccc3n2)C1	9.69
CCN(CC)S(=O)(=O)N(C)Cc1ccc2c(c1)OCCO2	8.06
O=C(NCc1ccnc(OCC(F)(F)F)c1)NCC1CCOC1 (stereo not drawn)	-3.72
Cc1nc(C2CCCNC2)cc(N2CCc3nc(N)sc3C2)n1 (stereo not drawn)	17.41
Fc1ccc(-c2noc3c2CN(CC2CC2)CC3)cc1F	21.49

SMILES	INHIBITION [%]
CN1CCN(C(=O)C2CCN(c3cccnn3)CC2)CC1	54.49
CN(CC(=O)Nc1cccnc1)CC1CCCN1c1cccnn1 (stereo not drawn)	45.48
CN(C)c1ncccc1N(C)C(=O)Cn1cc(-c2ccccc2)nn1	-34.37
O=C(c1cncc(NCC2COc3ccccc3C2)n1)N1CCOCC1 (stereo not drawn)	10.77
CCc1c(NCc2cccnc2)cnn1CC(C)C	-16.94
CCS(=O)(=O)N1CCC(NC(=O)c2cc(C)ccc2O)CC1	-12.19
Cc1nnsc1CN1C[C@@H]2CC[C@H]1CN(Cc1ccccn1)C2	-17.17
COc1cc(-c2n[nH]c(CC#N)n2)cc(OC)c1OC	16.72
O=S(=O)(c1cccnc1)N1C[C@H]2CC[C@@H](C1)N(Cc1ccccc1)C2	-11.31
Cc1nc(N(C)C)nc(N(C)Cc2cnccn2)c1C	20.29
Cc1ccc(-c2nc(CN3CCn4c(nnc4C4CC4)C3)cs2)o1	-110.74
CCOCCC(=O)N(Cc1ccncc1)C(C)CC (stereo not drawn)	-35.26
COc1ccc(OC)c(-n2nnnc2SCC2CCCCO2)c1 (stereo not drawn)	-10.78
CNC(=O)c1noc(CN2CC[C@](C)(O)[C@H](C)C2)n1	-44.85
O=C(c1ccoc1)N1CCC2(C1)CN(c1ncccn1)C2	25.43
CN1CC2(CCCN(Cc3nnc(-c4ccco4)o3)CC2)OC1=O (stereo not drawn)	16.82
CC(C)(O)c1cc(CC2(NCC3CCCCC3)COC2)no1	-24.31
Cc1cc(NC(=O)CN2CCC(N(C)Cc3ncc(C)o3)C2)n(C)n1 (stereo not drawn)	57.11
CC(C)c1nc(CS(=O)(=O)Cc2noc(C3CC3)n2)cs1	53.12
CC(C)c1noc(CCC(=O)Nc2cc(C(F)(F)F)c[nH]c2=O)n1	64.9
CCCN(C(=O)c1cc2c([nH]c1=O)CCCC2=O)C1CCCCC1	22
CC(NC(=O)Cn1ccc(=O)n(C)c1=O)c1cc(F)ccc1F (stereo not drawn)	16.25
CCOc1ccc(Br)cc1-c1cc(N)[nH]n1	9.66
c1ccc2[nH]c(C3CCN(Cc4nc(C5CC5)no4)CC3)cc2c1	-3.99
CC(=O)Nc1ccc(-n2cncn2)c(F)c1	8.5
CCN(CC)C(=O)[C@@H]1C[C@H](N)CN1c1nnc(-c2ccccc2)s1	-51.55
